This is an account of results in PubChem BioAssay AID651815 (National Center for Advancing Translational Sciences (NCATS), 2012).

Hit rate of the full screen: of about 2,100 compounds, about 1,100 (52%) were called active. Not shown: some 29% with an inconclusive outcome. So high a share suggests a set chosen from earlier hits. The list shows a part of the results. A number with no mark means an inactive call. Calls follow the shape of the dose curve; as a rule, active = well fitted inhibition curve with a large enough effect; inconclusive = small, poorly fitted or top-dose-only effect; inactive = no such curve, though single readings can be large or run the other way.
% is scaled to controls: 0 for no effect and ±100 for the full control effect; potency is read from the fitted curve at half-maximal effect.

DNA dC->dU-editing enzyme APOBEC-3F (Homo sapiens), sequence (Q8IUX4 whole entry, looked up): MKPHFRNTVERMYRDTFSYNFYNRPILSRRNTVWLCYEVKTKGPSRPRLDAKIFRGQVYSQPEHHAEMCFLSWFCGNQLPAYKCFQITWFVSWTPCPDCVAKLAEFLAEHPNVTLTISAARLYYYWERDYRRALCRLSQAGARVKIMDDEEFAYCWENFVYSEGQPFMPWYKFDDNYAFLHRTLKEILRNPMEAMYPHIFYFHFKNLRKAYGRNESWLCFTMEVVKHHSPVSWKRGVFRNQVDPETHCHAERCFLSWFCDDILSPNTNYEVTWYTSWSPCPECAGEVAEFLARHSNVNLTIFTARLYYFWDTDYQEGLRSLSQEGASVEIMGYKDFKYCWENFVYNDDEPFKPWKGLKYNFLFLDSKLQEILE

This assay has as its target DNA dC->dU-editing enzyme APOBEC-3F (Homo sapiens) (UniProt Q8IUX4). Put plainly: qHTS for inhibitors of Vif-A3F interactions: Cherry picks counterscreen. Also: nearly all actives have a fitted effect of over 65% in size. The note with it: HeLa A3F-eYFP/Vif cells, eYFP fluorescence, 24 h; series mostly up to 46.1 µM; activity, negative = inhibitor: at the top concentration. In a few lines: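 Rescue of Vif-driven A3F-eYFP degradation read as cellular eYFP fluorescence after 24 h compound exposure (several concentrations) in stable HeLa cells; MG132 (2 mM stock) as positive control.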
Turning to `CC[n+]1c(C=C2C=C(C)OC(C)=C2)sc2ccccc21`, the Potency was 4.61 µM (active).

Turning to `COc1ccccc1N1N=C(c2ccc([N+](=O)[O-])cc2)CC1c1ccccc1` (stereo not given), the Potency is 1.12 µM (active).

Regarding `CCOC(=O)Nc1ccc2nc(-c3cscn3)[nH]c2c1`, the Potency is 5.59 µM (active).

On to `Cc1ccc(NC2=C(Cl)C(=O)N(C3CCCCC3)C2=O)cc1`, for which the “activity, negative = inhibitor” value was -2.36%.

On to `Cc1ccc(C)c(N2CCN(C(=O)c3cccn4c(=O)c5sccc5nc34)CC2)c1`, for which the Potency is 15.8 µM (active).

Consider `COc1cc(C2c3cc4c(cc3C(OC3OC5COC(c6cccs6)OC5C(O)C3O)C3COC(=O)C23)OCO4)cc(OC)c1O` (stereo not given), for which the Potency is 11.2 µM (active).

As for `C(=Cc1c[nH]c2ccccc12)c1nccc2ccccc12`, the Potency is 20.6 µM (active).

With `CC1C/C(=N\NC(N)=S)c2cc(Cl)ccc2S1` (stereo not given), the “activity, negative = inhibitor” value is 6.56%.

Consider `Cn1c(N)c(-c2ccccc2)c2ccc([N+](=O)[O-])cc2c1=O`, for which the Potency is 14 µM (active).

On to `CCOC(=O)c1c(CC(C)C)csc1/N=C/C1C(=O)CCCC1=O`, for which the “activity, negative = inhibitor” value is -3.7%.

As to `COc1ccc(C2CC(c3ccncc3)=NN2c2ccc(S(N)(=O)=O)cc2)cc1` (stereo not given), the Potency is 20.6 µM (active).

As to `CC1(C(=O)NCc2ccccc2)Cc2c(-c3ccc(C(N)=O)cc3)ccnc2O1` (stereo not given), the Potency was 7.9 µM (active).

Consider `COc1ccc(Cn2c(C)nc3c(c2=O)c2nc4ccccc4nc2n3Cc2ccco2)cc1`, for which the Potency is 18.4 µM (active).

In the case of `CC(/C=N/NC(=O)c1cccc(F)c1)=C\c1ccccc1`, the Potency is 12.5 µM (active).

With `Fc1ccc(-c2cnn3c(-c4cccs4)ccnc23)cc1`, the Potency is 15.8 µM (active).

For the compound `N#Cc1ccc(/C=C\c2nccc3c2[nH]c2ccccc23)cc1`, the Potency is 15.8 µM (active).

As to `Cc1cc(C)c2nc(SCC(=O)N3CC(=O)Nc4ccccc43)c(C#N)cc2c1`, the Potency was 3.14 µM (active).

As to `COc1ccc2[nH]cc(/C=C/c3cc[n+](C)cc3)c2c1`, the Potency was 16.4 µM (active).

Regarding `Cc1cccc(-n2c(N)c(-c3nc4ccccc4n3C)c3nc4ccccc4nc32)c1`, the “activity, negative = inhibitor” value is -9.95%.

As for `CCOc1ccccc1C1CC(=O)NC2=C1C(=O)CCC2` (stereo not given), the Potency is 12.5 µM (active).

Consider `O=C1c2cccc3c([N+](=O)[O-])ccc(c23)C(=O)N1c1ccccn1`, for which the “activity, negative = inhibitor” value is 18.3%.

On to `Cc1sc(-c2cc3c([nH]c2=O)CC(c2ccccc2)CC3=O)nc1-c1ccc(Cl)cc1` (stereo not given), for which the Potency was 8.2 µM (active).

As for `Nc1[nH]c2cc([N+](=O)[O-])ccc2c1-c1ccccn1`, the Potency is 20.6 µM (active).

Take `Cn1c(=O)c2cc(NC(=O)Cc3cccc4ccccc34)ccc2n1-c1ccccc1`: the Potency is 7.04 µM (active).

Take `O=C1/C(=C/c2c[nH]c3ccccc23)CCC/C1=C\c1c[nH]c2ccccc12`: the Potency is 23.1 µM (active).

Take `CCOC(=O)/C=c1\s/c(=C\c2ccccc2C)c(=O)n1CC(=O)NCc1ccc2c(c1)OCO2`: the Potency was 14 µM (active).

Regarding `CCCc1nc2c(C)cc(Br)cn2c1Cc1ccccc1`, the “activity, negative = inhibitor” value was -9.85% [at 36.9 µM].

Consider `CCS(=O)(=O)N1N=C(c2cccc(NS(C)(=O)=O)c2)CC1c1ccc(C)cc1` (stereo not given), for which the Potency was 18.4 µM (active).

Turning to `CN(C)c1ccc(/C=N/NC(=O)c2cc(-c3ccc4c(c3)OCO4)n[nH]2)cc1`, the Potency is 15.8 µM (active).

For the compound `C/C(=N\NC(=O)C(C)n1nc(C)c([N+](=O)[O-])c1C)c1ccccc1O` (stereo not given), the “activity, negative = inhibitor” value is -0.91%.

On to `CN(C)CCNc1ccc2ncn3c4ccc(O)cc4c(=O)c1c23`, for which the Potency is 20.6 µM (active).

Turning to `COc1ccc(C(=O)Nc2cccc(/C=C/c3nc4ccccc4c(=O)[nH]3)c2)cc1`, the Potency was 15.8 µM (active).

`Cc1ccc(N2C(=O)CS/C2=C(\C(Cl)=C(Cl)Cl)[N+](=O)[O-])cc1`: the “activity, negative = inhibitor” value was -2.43%.

As for `Cc1cccc(C)c1NC(=S)NC(C)CCc1ccccc1` (stereo not given), the “activity, negative = inhibitor” value is -1%.

Take `CCOc1cccc(-n2nnnc2-c2ccc(OC)cc2)c1`: the Potency was 4.44 µM (active).

For `Clc1ccccc1/C=N/NC1=Nc2cccc3cccc1c23`, the Potency was 16.4 µM (active).

For the compound `COc1ccc(C)c(Cn2c(-c3nonc3N)nc3ccccc32)c1`, the Potency is 1.58 µM (active).

As for `CC(C)CCNC(=O)c1ccc2c(c1)NC(=O)C(CS(=O)(=O)Cc1cccc(Br)c1)N2` (stereo not given), the “activity, negative = inhibitor” value was -23.1%.

As to `C/C(=N\NC(=O)c1c(Cl)c(C)nn1C)c1ccc(NC(=O)C2CCC2)cc1`, the Potency was 1.4 µM (active).

For the compound `CCOC(=O)CSC1=C(C#N)C(c2ccc(C)s2)CC(=O)N1` (stereo not given), the Potency was 1.98 µM (active).

Take `O=[N+]([O-])c1cc(O)c2ncccc2c1`: the “activity, negative = inhibitor” value was -1.6% [at 36.9 µM].

`COCCNC(=S)N/N=C(\C)c1ccccc1O`: the “activity, negative = inhibitor” value is 3.87%.

Turning to `C/C(=N\NC(=O)c1cc(-c2ccncc2)nc2ccccc12)c1ccc(N2CCOCC2)cc1`, the “activity, negative = inhibitor” value is -25.1% [at 36.9 µM].

Take `Cc1cccc(N2CCN(Cc3cn(C)nc3-c3ccccc3F)CC2)n1`: the Potency was 6.27 µM (active).

Regarding `CCC(=C/c1sc2ccc3ccccc3c2[n+]1C)/C=C1\Sc2ccc3ccccc3c2N1C`, the “activity, negative = inhibitor” value is -5.46%.

Turning to `Cc1ccccc1C1CC(c2cccs2)=NN1S(C)(=O)=O` (stereo not given), the “activity, negative = inhibitor” value is -23.5%.

On to `CC1=C(C(=O)Nc2cccc(F)c2)C(c2ccsc2)C2=C(CC(C)(C)CC2=O)N1` (stereo not given), for which the Potency is 2.8 µM (active).

`CCC(=O)Nc1nonc1-c1nc2ccccc2n1Cc1ccccc1`: the Potency is 17.7 µM (active).

Take `CC(=O)Nc1sc(/C(C#N)=C\c2cccc(Cl)c2)nc1-c1ccc(C)cc1`: the Potency is 11.6 µM (active).

Regarding `CCCN1C(=O)/C(=C/C=C2\N(CC)c3ccccc3C2(C)C)SC1=S`, the Potency was 4.44 µM (active).

`COc1ccc(-n2nc3c(N4CCCC(C(=O)NCCc5ccccc5C)C4)nnc(C)c3c2C)cc1` (stereo not given): the Potency is 25.9 µM (active).

For `CCCN(CCC)c1ccc(/C=C/c2ccnc3ccccc23)cc1`, the Potency is 20.6 µM (active).

For `N#C/C(=C\c1ccc([N+](=O)[O-])o1)c1nc2ccccc2[nH]1`, the Potency was 8.2 µM (active).

`COc1cc(C(=O)Nc2ccc3ccccc3c2)cc(OC)c1OC`: the Potency is 3.14 µM (active).

`CCCn1c(C2CCCN2c2nc(-c3cccc(Br)c3)cs2)nc2ccccc21` (stereo not given): the “activity, negative = inhibitor” value was 8.29%.

Turning to `Cn1cccc1/C=C1\SC(=Nc2ccccc2)NC1=O`, the Potency is 5.59 µM (active).

For the compound `CCn1c(O)c(/C=N/N=C/c2ccc(OC)cc2)c2cc(C3=NNC(=O)CC3)ccc21`, the Potency is 6.51 µM (active).

For `Cc1onc(-c2c(F)cccc2Cl)c1C(=O)O/N=C(\N)c1ccc([N+](=O)[O-])o1`, the “activity, negative = inhibitor” value is -16.6% [at 36.9 µM].

Turning to `CCCCNc1c(-c2ccc(SC3CCCCC3)cc2)nc2cnccn12`, the Potency was 4.44 µM (active).

Regarding `CCOC(=O)c1ccc(NC(=S)Nc2cccc(C)n2)cc1`, the “activity, negative = inhibitor” value was -17.8%.

Take `O=c1cc(-c2ccccc2)[nH]c2ccccc12`: the Potency was 2.23 µM (active).

Take `Nc1nonc1-c1nc2ccccc2n1Cc1ccc(F)cc1`: the Potency is 8.86 µM (active).

Consider `Cc1nc(SCC(=O)c2ccccc2)c(C#N)c(-c2ccco2)c1C(=O)NCc1ccco1`, for which the “activity, negative = inhibitor” value was -16.1% [at 36.9 µM].

On to `COc1cccc(C(=O)Nc2ccc(N3CCCC3)cc2)c1`, for which the Potency was 5.59 µM (active).

With `Cc1ccc2nccc(/C=C/c3ccc(N(C)C)cc3)c2c1`, the Potency is 9.2 µM (active).

Turning to `O=C(NC(=S)Nc1c(Cl)cc(Cl)cc1Cl)c1ccccc1`, the “activity, negative = inhibitor” value was 0.68%.

In the case of `CCCCCCN1C[C@H](O)[C@@H](n2cc(COC(=O)c3ccccc3)nn2)C[C@@H]1c1ccc(C)cc1`, the “activity, negative = inhibitor” value was -0.577%.

Turning to `CCOc1cc(S(=O)(=O)NCc2ccc(OC)cc2)c(OCC)cc1-n1cnnn1`, the Potency is 12.5 µM (active).

Consider `COc1ccccc1-c1c(C#N)c(N)nc2c1CCc1ccccc1-2`, for which the Potency is 3.14 µM (active).

On to `COc1ccc2nc3sc(C(=O)Nc4cc(Cl)c(OC)cc4OC)cc3cc2c1`, for which the Potency was 4.11 µM (active).

As to `CCN(CC)c1ccc(/C=C/c2ccccn2)cc1`, the Potency was 20.6 µM (active).

On to `Cc1ccccc1NC(=O)c1sc2nc3c(c(-c4ccco4)c2c1N)CCC3`, for which the “activity, negative = inhibitor” value was -29.3% [at 36.9 µM].

Turning to `CCN(Cc1ccccc1)c1ccc(/C=C(\C#N)c2ccccn2)cc1`, the “activity, negative = inhibitor” value was -14.8%.

In the case of `Cc1cc2cc(C#N)c(SCC(=O)Nc3nonc3C)nc2cc1C`, the Potency was 23.1 µM (active).

With `Cn1c(=O)c2c(nc(NC3CCCC3)n2C)n(C)c1=O`, the “activity, negative = inhibitor” value was 7.15%.

Consider `COc1ccccc1NC1=NC(c2ccc(Cl)cc2)N=C(N)N1` (stereo not given), for which the Potency was 12.5 µM (active).

Turning to `COc1cc(N2CCCC2)c(OC)cc1/C=C(/C#N)c1ccc(Br)cc1`, the Potency was 2.06 µM (active).

Regarding `CCCOc1ccc(C(=O)Nc2cccc(NC(=O)c3ccc(Cl)cc3Cl)c2)cc1`, the Potency is 20.6 µM (active).

`C=CCOC(=O)C1=C(C)NC(C)=C(C(=O)OCC=C)C1c1cn(-c2ccccc2)nc1-c1ccco1`: the “activity, negative = inhibitor” value is -10.3% [at 36.9 µM].

For the compound `CN1/C(=C\C=C(C#N)C#N)C(C)(C)c2ccccc21`, the Potency is 16.4 µM (active).

For `Cc1cc(/C=C2\SC(=S)N(Cc3ccco3)C2=O)c(C)n1-c1ccccc1`, the Potency was 23.1 µM (active).

As for `O=C(Nc1nnc(-c2ccc3c(c2)CCCC3)o1)c1c(F)cccc1F`, the “activity, negative = inhibitor” value is 10.7%.

Turning to `CN(C)c1ccc(/C=C/c2ccnc3ccccc23)c(N)c1`, the Potency was 8.2 µM (active).

On to `O=C(N/N=C/c1cccs1)c1n[nH]c2c1CCC2`, for which the Potency was 6.27 µM (active).

Take `O=C1CC(c2ccccc2)Cc2[nH]c(=O)c(-c3nc(-c4cccc(Cl)c4)cs3)cc21` (stereo not given): the Potency is 4.11 µM (active).

As for `O=C1S/C(=C/c2ccc(N3CCOCC3)o2)C(=O)N1Cc1ccc(F)cc1`, the Potency was 5.59 µM (active).

On to `Cc1cc(NC(=O)CSc2nc3c(C)cccc3cc2C#N)no1`, for which the Potency is 6.51 µM (active).

For the compound `Cc1ccc(Nc2nc(Cl)c(C=O)s2)cc1Cl`, the Potency is 18.4 µM (active).

For the compound `Cc1ccccc1OCCc1c(C)[nH]c(=S)[nH]c1=O`, the Potency is 2.23 µM (active).

As to `Cc1sc2nc(SCC(=O)N3CCOCC3)[nH]c(=O)c2c1-c1ccccc1`, the “activity, negative = inhibitor” value was -14.6%.

For `CN(CC(=O)Nc1ccc(Cl)c(C(F)(F)F)c1)C(=O)c1ccc(S(=O)(=O)N2CCOCC2)cc1`, the Potency is 4.44 µM (active).

Turning to `CCC(=Nc1ccccc1O)C1=C(O)CC(c2ccccc2)CC1=O` (stereo not given), the “activity, negative = inhibitor” value is -15.7% [at 36.9 µM].

As to `CC(=O)Nc1cccc(-c2ccnc3c2CC(C)(C(=O)Nc2cccc(C(C)=O)c2)O3)c1` (stereo not given), the Potency is 9.94 µM (active).

Take `COc1ccc(-c2coc3cc4oc(=O)cc(-c5ccccc5)c4cc23)cc1F`: the Potency is 1.98 µM (active).

As to `Nc1c(C(=O)Nc2ccc(S(=O)(=O)N3CCCC3)cc2)sc2nc3cc4c(cc3cc12)CCC4`, the Potency is 14.6 µM (active).
